This is part of a sample that, as a whole, favours compounds with a hit. Of some 83,000 tested, about 20% had one in any assay.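 Each cell line was grown in a 96-well plate and treated with one concentration of compound for 48 hours. Values below 10 were considered active.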 Unmarked numbers belong to inactive results. The source made the active and inactive calls.
What was measured:
Assay in all cases: NCI-60 one-dose screen, 48 h (100 = growth as untreated, 0 = no growth, -100 = all killed)
Settings in all cases: 10 µM unless noted
HCT-15 colon = test system: HCT-15 colon
HT29 colon = test system: HT29 colon
SNB-75 CNS = test system: SNB-75 CNS
SNB-19 CNS = test system: SNB-19 CNS
U251 CNS = test system: U251 CNS
PC-3 prostate = test system: PC-3 prostate
SK-MEL-5 melanoma = test system: SK-MEL-5 melanoma
UACC-62 melanoma = test system: UACC-62 melanoma
LOX IMVI melanoma = test system: LOX IMVI melanoma
SK-MEL-28 melanoma = test system: SK-MEL-28 melanoma
SK-MEL-2 melanoma = test system: SK-MEL-2 melanoma
SN12C renal = test system: SN12C renal
UO-31 renal = test system: UO-31 renal
TK-10 renal = test system: TK-10 renal
ACHN renal = test system: ACHN renal
CAKI-1 renal = test system: CAKI-1 renal
A498 renal = test system: A498 renal
CCRF-CEM leukemia = test system: CCRF-CEM leukemia
MOLT-4 leukemia = test system: MOLT-4 leukemia
EKVX NSCLC = test system: EKVX NSCLC

| Structure (SMILES) | growth (HCT-15 colon) | growth (HT29 colon) | growth (SNB-75 CNS) | growth (SNB-19 CNS) | growth (U251 CNS) | growth (PC-3 prostate) | growth (SK-MEL-5 melanoma) | growth (UACC-62 melanoma) | growth (LOX IMVI melanoma) | growth (SK-MEL-28 melanoma) | growth (SK-MEL-2 melanoma) | growth (SN12C renal) | growth (UO-31 renal) | growth (TK-10 renal) | growth (ACHN renal) | growth (CAKI-1 renal) | growth (A498 renal) | growth (CCRF-CEM leukemia) | growth (MOLT-4 leukemia) | growth (EKVX NSCLC) |
| --- | --- | --- | --- | --- | --- | --- | --- | --- | --- | --- | --- | --- | --- | --- | --- | --- | --- | --- | --- | --- |
| CCOC(=O)NC(=S)n1oc(=O)c2ccccc21 | 103% | 105% | 94.7% | 104% | 98.6% | 98.3% | 108% | 93.3% | 96.8% | 103% | 110% | 102% | 82.2% | 109% | 101% | 90.4% | 103% | 101% | 95.9% |  |
| CN1C(=O)/C(=C/c2ccc(C(=O)Nc3ncc(Cc4cc(Cl)ccc4Cl)s3)cc2)SC1=S | 49% | 64% | 63.1% | 87.8% | 82.7% | 65.8% | 67% | 34.2% | 41.7% | 77% | 101% | 87.7% | 63.4% | 79.6% | 58.8% | 30.2% | 77.4% | 62.9% | 70.8% |  |
| COC(=O)c1c2c(c[n+]([O-])c1C)C(=O)C=C(NCc1ccccc1)C2=O | -58.8% (active) | 0.45% (active) | -97.3% (active) | -99.4% (active) | -93.1% (active) | -10.8% (active) | -100% (active) | -81.3% (active) | -74.6% (active) | -71.4% (active) | -70.8% (active) | -91.5% (active) | -100% (active) |  | -89.7% (active) | -98.2% (active) |  | 0.673% (active) | -44.3% (active) | -98.8% (active) |
| C/C=C1/CN(CCCCC)CC[C@H]1C(=O)c1cc2ccccc2[nH]1 | 87% | 75.7% | 76.4% | 96.7% | 98.1% | 85.8% | 87.9% | 95% | 90.1% | 111% | 118% | 86.1% | 50.7% |  | 96.1% | 87.6% | 88.9% | 96.8% | 86.1% | 94.1% |
| Nc1cccc(-c2ccc(COc3ccc(CC4SC(=O)NC4=O)cc3)cc2)c1 (stereo not drawn) | 34.3% | 100% | 54.4% | 69.3% | 45.9% | 59.7% | 14.8% | 55.4% | 57.5% | 55.9% | 52.3% | 68.6% | 53.3% |  | 62.6% | 47.3% | 110% | 52.3% | 43.2% | 62.2% |
| C=CCN=c1sc(-c2ccc3ccccc3c2)cn1NC(=O)c1cc2ccc1CCc1ccc(cc1)CC2 | 49.5% | 30.1% | 53.3% | 66.8% | 53.9% | 37.8% | -10.1% (active) | 52.7% | 59.9% | 72.2% | 85.6% | 74.3% | 42.3% |  | 72.3% | 60.9% | 62.7% | 41.2% | 45.3% | 58.2% |
| C=C[C@@]1(C)CC(=O)[C@@H](C(C)(C)c2cn(C)c3ccc(Br)cc23)C[C@@H]1O[Si](C)(C)C(C)(C)C | 102% | 103% | 102% | 98.9% | 97.4% | 84.1% | 104% | 93.7% | 90.4% | 100% | 97.8% | 97.6% | 94% |  | 111% | 90.2% | 106% | 89.5% | 94.7% | 99.3% |
| Fc1ccc2[nH]cc(-c3nc(-c4c[nH]c5c(Cl)nccc45)cs3)c2c1 | -39.6% (active) | 17.5% | 49.9% | 59.9% | 13.8% | 31.5% | 60.4% | 24% | 16.2% | 43.9% | 73.4% | 65.9% | 21.8% | 33.8% | 17.7% | 49.2% | 14% | 28.5% | 38.2% |  |
| Cc1ccc2c(c1)nc(C)n2-c1ncnc2c1CC(C)c1cc(O)ccc1N2C (stereo not drawn) | 26.7% | 36.8% | 25.3% | 48.7% | 20% | 29.6% | 23.7% | 39.3% | 43% | 61.1% | 21.4% | 52.3% | 47.9% |  | 49.5% | 42.4% | 6.65% (active) | 9.39% (active) | 13.4% | 44.2% |
| CCn1cc(C(=O)O)c(=O)c2cc(F)c(N3CCN(CC(=O)Nc4ccccc4)C(C)C3)c(F)c21 (stereo not drawn) | 101% | 108% | 86.1% | 99.1% | 102% | 93.2% | 99.2% | 78.2% | 88.5% | 97% | 122% | 103% | 76.5% |  | 97.8% | 87% | 73.4% | 96.7% | 107% | 104% |
| Brc1ccc(Nc2nc(Nc3cnc4ccccc4c3)c3[nH]cnc3n2)cc1 | 83% | 70.7% | 77.5% | 93.6% | 89.4% | 27.6% | 72.6% | 66.8% | 63.7% | 94.2% | 78.2% | 88.3% | 70.3% | 113% | 77.5% | 82.9% | 79.6% | 60.6% | 78.3% |  |
| Cc1c2cnccc2c(C)c2c1c1cc(CO)ccc1n2C | -10.9% (active) | -16.3% (active) | -45.1% (active) | -22.2% (active) | -38.1% (active) | -9.48% (active) | -96.8% (active) | -74.7% (active) | -63.5% (active) | -69.5% (active) | -75.5% (active) | -33.8% (active) | -32.6% (active) | -27.7% (active) | -36.4% (active) | -28.3% (active) | -67.1% (active) | -7.79% (active) |  |  |
| COc1ccc(-c2nc(SCC(=O)Nc3nc4ccc(C)cc4s3)[nH]c(=O)c2C#N)cc1OC | 104% | 107% | 60.4% | 101% | 104% | 93.2% | 97.7% | 94.4% | 90.4% | 108% | 115% | 95.9% | 61% |  | 96.3% | 74.7% | 102% | 110% | 99.4% | 97% |
| CCOC(=O)c1[nH]cc2c1CCc1sc(Nc3ccccn3)nc1-2 | 67.2% | 77% | 82.2% | 85.2% | 69% | 56.7% | 63.5% | 86.5% | 81.7% | 103% | 84.8% | 91.8% | 70.2% |  | 76.6% | 82.3% | 62.2% | -2.37% (active) | 55.2% | 58.4% |
| C=C(C)[C@@H]1CC[C@]2(COC3CCCCO3)CC[C@]3(C)[C@H](CC[C@@H]4[C@@]5(C)C=C(C=O)C(=O)C(C)(C)[C@@H]5CC[C@]43C)[C@@H]12 (stereo partly drawn) | -30% (active) | -54.2% (active) | -16.3% (active) | -71.4% (active) | -73.6% (active) | -57.7% (active) | -97.5% (active) | -74.9% (active) | -88.9% (active) | -68.7% (active) | -40.9% (active) | -48.8% (active) | -86.8% (active) |  | -59.2% (active) | -40.8% (active) | -95% (active) | -34.9% (active) | 3.64% (active) | -60% (active) |
